Laboratory results published in PubChem BioAssay (NCI).
Compounds without any hit were thinned out: in the full panel of roughly 79,000, 15% have a hit. The source made the active and inactive calls. Cut-off read from the data, not from the text of the source: active = growth inhibition above about 70%; inactive = the rest.

Columns and labels:
[1] = NCI Yeast Anticancer Drug Screen. Data for the rad50 strain (AID 155);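 note: 0% = growth of vehicle-only cultures of the same strain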; conditions: S. cerevisiae rad50 strain growth inhibition; at 50.0 µM; active compounds read high
Procedure, shortened: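 Yeast carrying a defined DNA repair defect were exposed to test compounds, and growth was compared with vehicle-treated controls to give percent inhibition.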

[2] = NCI Yeast Anticancer Drug Screen. Data for the mec2-1 strain (AID 157); conditions: S. cerevisiae mec2-1 strain, at 50.0 µM, active compounds read high
Procedure, shortened: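 mec2-1 yeast strain, carrying an alteration in DNA damage repair or cell cycle control, was exposed to compounds; growth inhibition was measured relative to vehicle-treated controls.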

[3] = NCI Yeast Anticancer Drug Screen. Data for the sgs1 mgt1 strain (AID 161);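 note: 0% = growth of cultures given vehicle only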; conditions: S. cerevisiae sgs1 mgt1 strain, at 50.0 µM, active compounds read high
Procedure, shortened: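 Percent growth inhibition was derived by comparing compound-exposed mutant yeast with vehicle-exposed cultures. The strain carries alterations in DNA damage repair.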

[4] = NCI Yeast Anticancer Drug Screen. Data for the cln2 rad14 strain (AID 165);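 note: 0% = growth equal to vehicle treated cultures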; conditions: S. cerevisiae cln2 rad14 strain, at 50.0 µM, active compounds read high
Procedure, shortened: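 Yeast carrying cln2 and rad14 alterations (cell cycle control and DNA damage repair) were exposed to compounds. Growth inhibition was measured against vehicle-treated controls.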

[5] = NCI Yeast Anticancer Drug Screen. Data for the bub3 strain (AID 167); conditions: S. cerevisiae bub3 mutant strain, at 50.0 µM, active compounds read high
Procedure, shortened: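 Compounds were applied to a genetically altered yeast strain carrying a cell-cycle control defect. Growth inhibition was scored against vehicle-treated controls.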

[6] = NCI Yeast Anticancer Drug Screen. Data for the mlh1 rad18 strain (AID 175); conditions: S. cerevisiae mlh1 rad18 strain growth inhibition; at 50.0 µM; active compounds read high
Procedure, shortened: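 Growth inhibition of the yeast strain was measured after compound exposure and expressed relative to vehicle-treated controls. The strain carries defined defects in DNA damage repair.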

Measured: growth inhibition

CC1CC(C)(C)OC(c2ccc(Cl)cc2)O1 (stereo unspecified)
inactive: [1] 9.35% | [2] -5.85% | [3] -9.6% | [4] -52.5% | [5] -12.4% | [6] -9.1%

c1ccc(-c2ccc(N=NN3CCCC3)cc2)cc1
inactive: [1] 0.75% | [2] -5.6% | [3] 14.3% | [4] 6.4% | [5] -6.15% | [6] 8.1%

CNCc1ccccc1[N+](=O)[O-]
inactive: [1] 6.75% | [2] -3.95% | [3] -3.9% | [4] -9.95% | [5] 3.7% | [6] -0.3%

COC1(OC)C(c2ccc(Cl)cc2)C(C#N)(C#N)C1(OC)OC (stereo unspecified)
inactive: [1] -7.25% | [2] -13.2% | [3] -14.2% | [4] -48.4% | [5] -1.15% | [6] -7.45%

COc1ccc2c(c1)[n+]([O-])c(/C(C)=N/NC(=O)c1ccccc1O)c(C)[n+]2[O-]
inactive: [1] 16.2% | [2] -3.9% | [3] 9.45% | [4] -106% | [5] -3.35% | [6] 0.7%

O=C(N/C=C\NC(=O)Nc1cccc(Cl)c1)Nc1cccc(Cl)c1
inactive: [1] 40.8% | [2] 16.1% | [3] 15.8% | [4] 15.8% | [5] -1.95% | [6] 18.8%

Cc1cc(NS(=O)(=O)c2ccc(Nc3c4ccccc4nc4c(C(=O)NCCN(C)C)ccc(Cl)c34)cc2)no1
inactive: [1] -9.25% | [2] 17.1% | [3] -2.4% | [4] 6.1% | [5] -3.25% | [6] 63.5%

OC1C2CC3C(C2)C13 (stereo unspecified)
inactive: [1] -25.6% | [2] -12.6% | [3] 2.25% | [4] 4.8% | [5] -18.4% | [6] -25.8%

NCCSCc1ccccc1Cl
inactive: [1] -10.3% | [2] -27.2% | [3] -50.9% | [4] -33.5% | [5] -23.6% | [6] -0.4%

COc1ccc(/C(C)=N/OC(=O)c2sc3ccccc3c2Cl)cc1CN1CCOCC1
inactive: [1] -17.9% | [2] -23.9% | [3] -25.4% | [4] -2.05% | [5] -28.9% | [6] -21.6%

O=C1OC2c3ccccc3CC1C2CO (stereo unspecified)
inactive: [1] 20.9% | [2] 4.7% | [3] 7.55% | [4] 9.25% | [5] 2% | [6] -4.45%

COC(=O)c1nc(N)nc(C(=O)OC)c1C(=O)C(C)C
inactive: [1] 5.4% | [2] -10.7% | [3] -24.9% | [4] -13.4% | [5] -29% | [6] -1%

CCOC(=O)Oc1ccc(C(CNC(C)C)OC(=O)OCC)cc1OC(=O)OCC (stereo unspecified)
inactive: [1] 38.5% | [2] 2.8% | [3] 25.6% | [4] 9.65% | [5] 4.45% | [6] 32.9%

COc1ccc(C2N(NC(=O)c3ccncc3)C(=O)CS2(=O)=O)cc1F (stereo unspecified)
inactive: [1] -3.95% | [2] -12.6% | [3] -11.8% | [4] -1.55% | [5] 0.75% | [6] 0.95%

N#Cc1ccc(OCCCCCOc2ccc(C#N)cc2)cc1
inactive: [1] -11.2% | [2] -0.65% | [3] -1.15% | [4] -43.1% | [5] -2.6% | [6] -5.8%

Cc1cccc(NC(=O)c2c(Cl)c(Cl)c(Cl)c(Cl)c2C(=O)O)c1C
inactive: [1] 9.8% | [2] 2% | [3] 2.6% | [4] -35.5% | [5] 5.8% | [6] 8.95%

O=C1OCC2C(=O)N3Cc4cc5ccccc5nc4C3CC12 (stereo unspecified)
inactive: [1] 11.9% | [2] 10.2% | [3] -2.5% | [4] 8.85% | [5] -15.8% | [6] 9.55%

COC1CC(N=[N+]=[N-])C(OC(=O)c2ccccc2)C(CBr)O1 (stereo unspecified)
inactive: [1] 22.4% | [2] 18.1% | [3] 22.6% | [4] -4.4% | [5] 7.4% | [6] 19.6%

O=C1C(Cl)N(c2ccc(Cl)cc2Cl)C1c1c[nH]c2ccccc12 (stereo unspecified)
inactive: [1] -14.4% | [2] -13.9% | [3] -16.7% | [4] 3.05% | [5] 2.95% | [6] -20.4%

O=C1C(Cl)=C(NCCCN2CCN(CCCNC3=C(Cl)C(=O)c4ccccc4C3=O)CC2)C(=O)c2ccccc21
inactive: [1] 44.5% | [2] 27.8% | [3] 33.1% | [4] 9.45% | [5] 6.35% | [6] 33.6%

O=C(NC(Cc1ccccc1)P(=O)(O)c1ccccc1)OCc1ccccc1 (stereo unspecified)
inactive: [1] -8.45% | [2] -30.5% | [3] -30.2% | [4] 15.7% | [5] 2.3% | [6] -12%

N#CC(CC(=O)NN)C(=O)NN (stereo unspecified)
inactive: [1] -20.4% | [2] -8.9% | [3] -21% | [4] -12.4% | [5] -38.7% | [6] -22.5%

Clc1ccc(C(n2cc(Br)cn2)n2cc(Br)cn2)cc1
active: [1] 89.6% | [2] 90.8% | [3] 90.7% | [4] 90.2% | [5] 91% | [6] 87.5%

CCCc1c(-c2ccccc2)nc(N)nc1-c1nc(N)nc(-c2ccccc2)c1CCC
inactive: [1] -1.75% | [2] -10.7% | [3] -12.4% | [4] 9.4% | [5] -2.25% | [6] -1.4%

CCc1ccc(N=Nc2ccc(Br)cc2)cc1
inactive: [1] 8.85% | [2] -18% | [3] -4.95% | [4] 6.85% | [5] 2.85% | [6] -10.3%

CC(C)=CCNc1ncnc2c1ncn2CCC#N
inactive: [1] -24.1% | [2] -6.55% | [3] -16.9% | [4] 5.1% | [5] -35.8% | [6] -21.4%

C/C=C/C=C\C(=O)C1c2cccc(O)c2C(=O)c2c(O)cc(C)cc21 (stereo unspecified)
inactive: [1] 40.4% | [2] 20.9% | [3] 12.3% | [4] 29.6% | [5] 37.5% | [6] 34.1%

O=C1CCCCCCCC(=O)Nc2ccc3nc4ccccc4c(c3c2)SCCCCCCCCCSc2c3ccccc3nc3ccc(cc23)N1
inactive: [1] 27.7% | [2] -13.2% | [3] -6.75% | [4] -13.2% | [5] -6.5% | [6] 4.2%

Cc1cc2c(c3c1C(=O)CC3)CCCC2(C)C
inactive: [1] 9.3% | [2] 3.9% | [3] 2.75% | [4] -6.2% | [5] 2.15% | [6] -1.8%

O=C(O)CSc1ccn(Cc2ccccc2)c1
inactive: [1] -8.15% | [2] -18.5% | [3] -43.1% | [4] -22.8% | [5] -56.8% | [6] -22.6%

CCSc1nnc(-c2ccccc2)nc1Cc1ccc(OC)cc1
inactive: [1] -38.2% | [2] -13.2% | [3] -62.7% | [4] -12.8% | [5] -30.5% | [6] -39.5%

CN(C)N=Nc1c(Cl)cccc1Cl
inactive: [1] 3.35% | [2] 26.7% | [3] -6.6% | [4] -13% | [5] 2.35% | [6] 7.75%

COc1cc2cc(C)c(C)cc2cc1OC
inactive: [1] -5.8% | [2] 13.7% | [3] -4% | [4] -22.9% | [5] -21.9% | [6] 5.65%

O=C(O)CSCC(=O)c1ccccc1
inactive: [1] -2.1% | [2] -16.4% | [3] -43.2% | [4] -29.1% | [5] -53.4% | [6] -16.6%

CC(=O)CC(=O)Nc1ccc(-c2ccccc2)cc1
inactive: [1] 19.7% | [2] 3.95% | [3] 18.1% | [4] -16.2% | [5] -6.9% | [6] -0.35%

C[C@H]1CC[C@@]2(OC1)O[C@H]1C[C@H]3[C@@H]4CC[C@@H]5C[C@@H](OC6OC(CO)C(O)C(O)C6OC6OC(CO)C(O)C(O)C6O)CC[C@]5(C)[C@H]4CC[C@]3(C)[C@H]1[C@@H]2C (stereo partly specified)
inactive: [1] 54.2% | [2] 68.4% | [3] 37.8% | [4] 19.3% | [5] -16.2%
active: [6] 90.5%

O=C1CC(C(=O)O)Cc2c(Br)ccc(O)c21 (stereo unspecified)
inactive: [1] 20.8% | [2] 13.8% | [3] -22.5% | [4] -3.6% | [5] -34% | [6] -44.4%

COc1cc2c(cc1OC)C(c1c(Cl)cccc1Cl)=NCC2
inactive: [1] 13.1% | [2] 10% | [3] 41.4% | [4] 4.25% | [5] 42.6% | [6] 12.7%

CC1(C)CC(OP(=O)(OC2CC(C)(C)N(O)C(C)(C)C2)c2ccccc2)CC(C)(C)N1O
inactive: [1] 32.1% | [2] 8.45% | [3] 11.1% | [4] -21.1% | [5] 6.3% | [6] 6.5%

O=C(c1ccccc1)C(O)(Cc1ccccc1)c1ccccc1 (stereo unspecified)
inactive: [1] 1.9% | [2] 17.2% | [3] 20.8% | [4] 22.8% | [5] 14.4% | [6] 12%

CN(Cc1nc2c(N)nc(N)nc2nc1N)c1ccc(C(=O)NC(CCC(=O)O)C(=O)O)cc1 (stereo unspecified)
inactive: [1] 7.65% | [2] 42.2% | [3] 22.3% | [4] -7.4% | [5] -1.95% | [6] -26.1%
